Assay results as given in PubChem BioAssay (NCI).
“And” between values parts separate entries of the source, which are not always exact repeats. Identical values can stand only once. Compounds without any hit were thinned out: in the full panel of roughly 83,000, 20% have a hit.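 Step 1: grow cells in 96-well plates. Step 2: add test compound at a single concentration. Step 3: incubate 48 h. Step 4: record percent growth.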 A number with no mark means an inactive call. The source made the active and inactive calls. The calls were made as follows: active = growth percent below 10; inactive = the rest.

test system: MDA-MB-468 breast; assay: NCI-60 one-dose screen, 48 h (100 = growth as untreated, 0 = no growth, -100 = all killed); details: 10 µM unless noted

Structure (SMILES) | growth
NC(=O)c1cc(Br)ccc1NC(=O)/C=C/c1ccccc1 | 27.8%
CN1CCN(CCCNC(=O)c2c3c(n4ccccc24)C(=O)c2ncccc2C3=O)CC1 | -59.9% (active)
Cc1cc(Nc2nc(SCc3ccc(C(=O)Nc4ccc(F)cc4N)cc3)nn3cccc23)n[nH]1 | 47.7%
CCCCNc1nc(NN2C(=O)c3cccc4cccc(c34)C2=O)nc(-n2cnc3ccccc32)n1 | 92.7%
O=C1/C(=C/c2ccc([N+](=O)[O-])o2)Oc2ccc(Cl)cc21 | -34.5% (active)
CCNc1nc(S(=O)(=O)CC)nc2ccccc12 | 76.4%
CC(C)(C)c1ccc(O)c(CNC2CCCCC2)c1 | 87% and 87.7%
NC(CSC(c1ccccc1)(c1ccccc1)c1cccc2ccccc12)C(=O)O (stereo not given) | 86%
O=C(O)Cc1ccc(Cl)cc1 | 106%
C=C(C)[C@@H]1CC[C@]2(C(=O)N3CCN(C)CC3)CC[C@]3(C)[C@H](CC[C@@H]4[C@@]5(C)CC[C@H](OP(=O)(OCC)OCC)C(C)(C)[C@@H]5CC[C@]43C)[C@@H]12 | 76.2%
CC(C)C[C@H]1C(=O)O[C@H](C(C)C)C(=O)N(C)[C@@H](C(C)C)C(=O)O[C@H](C(C)C)C(=O)N(C)[C@@H](C(C)C)C(=O)O[C@H](C(C)C)C(=O)N1C | -7.13% (active)
COc1cc(NC(=O)CCSc2nc3ccc(Cl)cc3c(=O)n2Cc2ccccc2)cc(OC)c1OC | 93%
COc1cc(C2CC(c3cc(Cl)c(C)cc3O)=NN2c2ccc(S(N)(=O)=O)cc2)cc(OC)c1OC (stereo not given) | 22.7%
CCCCCCOc1ccc(C(=N)N(CCCC)CCCC)c2ccccc12 | -82.3% (active)
COc1ccc(-c2nc3cc(Cl)c(Cl)cc3n2CC(=O)N=Nc2c(O)[nH]c3ccc(OC)cc23)cc1 | 42.4%
Cc1ccc(Nc2nc(N)nc(N)c2N=O)cc1Cl | 40%
CCOC(=O)c1c(NC(=O)c2ccc(F)cc2F)sc2c1CCC(=O)C2 | 95.2%
OC(CCN1CCCC1)(c1ccccc1)C1CCCCC1 (stereo not given) | 92%
Cc1ccc(-c2nc(C(Cl)Cl)nc3cc(-c4ccccc4)nn23)cc1 | -54.2% (active)
CCN(CC)CCCOc1ccc2ncnc(Nc3ccc(Oc4cccc(C(F)(F)F)c4)c(Cl)c3)c2c1 | -64.7% (active)

Structure (SMILES) | growth
Nc1c(C(=O)Nc2ccccn2)sc2nc3c(cc12)CCCCCC3 | 8.53% (active)
O=S(=O)(NCCCNc1nccc(-c2c(-c3ccc(F)c(O)c3)nc3sccn23)n1)c1ccccc1 | 82.4%
N=C(c1ccccc1)N(Cc1ccccc1)Cc1ccccc1 | 98.2%
NS(=O)(=O)c1ccc(Nc2nc(N/N=C/c3ccc4c(c3)OCO4)nc(Nc3ccccc3)n2)cc1 | 46.4%
C=CCn1c(C)nc2cc(Nc3nc(Nc4ccc5nc(C)n(CC=C)c5c4)c4ccccc4n3)ccc21 | -85% (active)
O=C(Nc1cc(Cl)ccc1O)c1ccc(Nc2ccnc(C(F)(F)F)c2)cc1 | 58.7%
Cc1csc(Nc2cccc(Nc3nc(C)cs3)c2)n1 | 47.6%
COc1ccc2cc(-c3ccc(-c4ccc(C(=N)N)cc4)s3)ccc2c1 | 98.2%
COc1cc(/C=C/C(=O)c2c(C)oc3nc[nH]c(=O)c23)ccc1O | 113%
CC(C)(C)Nc1nc2c(OCCc3ccccc3)cccn2c1-c1cccc(F)c1 | -30.8% (active)
Nc1ccccc1-c1ccc(-c2ccc(Cl)cc2)c2c1[nH]c1ccccc12 | 91.5%
CC(C)=CCC[C@@H](C)[C@H]1CC[C@@]2(C)C3=C(CC[C@]12C)[C@@]1(C)CC[C@H](O)C(C)(C)[C@@H]1CC3 | 102%
CC(O)c1cc[cH-]c1.[Fe+2].c1cc[cH-]c1 (stereo not given) | 94.5%
CCOc1ccc(/C=N/Nc2cc(C)nc3ccc(Cl)cc23)cc1 | -9.24% (active)
CC1SC(=S)N(c2ccc(Cl)cc2)C1=O (stereo not given) | 84.9% and 90.4%
COc1cc(C2=NN(C=O)C(c3cccc(Nc4ccnc5cc(Cl)ccc45)c3)C2)cc(OC)c1OC (stereo not given) | 59.2%
CC1(C)CC[C@]2(C(=O)NCC#CCN3CCOCC3)CC[C@]3(C)C(=CC[C@@H]4[C@@]5(C)Cc6c([nH]c7ccccc67)C(C)(C)[C@@H]5CC[C@]43C)[C@@H]2C1 | 90.8%
COc1ccc(C2Nc3ccccc3-n3cccc32)cc1 (stereo not given) | 108%
Cn1cc(-c2nnc(-c3cn(C)c4ncc(Br)cc34)s2)c2cc(Br)ccc21 | 101%
CCCCCS(=O)(=O)Nc1ccc(C(=O)O)cc1 | 104%
